{"source": "PubChem BioAssay (NCATS)", "note": "Inconclusive results are not listed. Activity calls are given as the source filed them. Calls follow the shape of the dose curve; as a rule, active = well fitted inhibition curve with a large enough effect; inconclusive = small, poorly fitted or top-dose-only effect; inactive = flat fitted curve, though single readings scatter. % is scaled to controls: 0 for no effect and ±100 for the full control effect.", "data": [{"target": "Calcium and integrin-binding protein 1 (Homo sapiens) (UniProt Q99828)", "sequence (Q99828 whole entry, looked up)": "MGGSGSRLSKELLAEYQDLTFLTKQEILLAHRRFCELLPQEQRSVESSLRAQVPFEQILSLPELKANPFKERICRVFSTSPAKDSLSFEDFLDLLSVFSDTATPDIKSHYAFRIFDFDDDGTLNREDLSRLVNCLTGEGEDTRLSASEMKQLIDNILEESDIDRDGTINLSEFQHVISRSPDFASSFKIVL", "test": "Primary qHTS for Identification of Calcium Integrin Binding Protein 1 (CIB1) Competitor (AID 1508620);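 also: GST tagged CIB1 binding a fluorescein labelled alphaIIb integrin peptide tracer; top concentration of the series differs between compounds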", "settings": "CIB1-GST / FITC-alphaIIb peptide fluorescence polarization; series mostly up to 114 µM; activity change, negative = inhibition: at the top concentration", "summary_of_the_method": "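Fluorescence polarization competition: CIB1-GST (1 uM final) preincubated with compound 15 min at room temperature, then FITC-labeled alphaIIb peptide (100 nM final) added for another 15 min. Polarization read at Ex 480/Em 540.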", "values": [{"smiles": "Cc1c(Cl)cccc1NS(=O)(=O)c1cc2c(cc1F)NC(=O)CC2", "activity change, negative = inhibition": "-2.03% (inactive)"}, {"smiles": "Cc1cc2c(s1)c1c(C)nn(Cc3ccc(F)cc3)c(=O)c1n2C", "activity change, negative = inhibition": "3.78% (inactive)"}, {"smiles": "Fc1cc(Nc2nc(-c3ccncc3)nc3ccccc23)ccc1-c1cccnc1", "activity change, negative = inhibition": "13.2% (inactive)"}, {"smiles": "COc1cccc(C2c3c(ncn(-c4cccc(C)c4)c3=N)Oc3ccc4ccccc4c32)c1", "note": "(stereo not given)", "activity change, negative = inhibition": "8.38% (inactive)"}, {"smiles": "Cc1cc(NS(=O)(=O)c2ccc(NC(=O)Cc3ccc(Cl)cc3)cc2)no1", "activity change, negative = inhibition": "-8.01% (inactive)"}, {"smiles": "Cc1nc(CN=C2NC3=C(C(=O)CCC3)C(c3[nH]ncc3Cl)N2)cs1", "note": "(stereo not given)", "activity change, negative = inhibition": "-2.94% (inactive)"}, {"smiles": "O=C(OCC#CCSc1nnc(-c2cccs2)o1)c1ccc(F)cc1", "activity change, negative = inhibition": "2.34% (inactive)"}, {"smiles": "COC(=O)c1ccc(Nc2nc(-c3ccncc3)nc3ccccc23)cc1OC", "activity change, negative = inhibition": "1.55% (inactive)"}, {"smiles": "COc1ccc(-n2cnc3c(c2=N)C(c2cccc(OC)c2)c2c(ccc4ccccc24)O3)cc1", "note": "(stereo not given)", "activity change, negative = inhibition": "5.41% (inactive)"}, {"smiles": "CSc1ccc(CNc2ncnc3ccc(-c4c(C)noc4C)cc23)cc1", "activity change, negative = inhibition": "4.78% (inactive)"}, {"smiles": "CCC(C)(CCN1CCOCC1)N(Cc1cc2ccccc2n(C)c1=O)C(=O)C1CCCCC1", "note": "(stereo not given)", "activity change, negative = inhibition": "2.28% (inactive)"}, {"smiles": "O=C(COC(=O)CNC(=O)c1ccccc1Cl)Nc1ccccc1Cl", "activity change, negative = inhibition": "1.09% (inactive)"}, {"smiles": "Cc1ccc(NC(=O)CSc2nnc(-c3cccc([S+](=O)([O-])N4CCCC4)c3)n2-c2c(C)cccc2C)cc1", "activity change, negative = inhibition": "3.04% (inactive)"}, {"smiles": "O=C(CNC(=O)c1ccc2ccccc2c1)OC(C(=O)Nc1cc(C(F)(F)F)ccc1Cl)c1ccccc1", "note": "(stereo not given)", "activity change, negative = inhibition": "3.94% (inactive)"}, {"smiles": "CCCCc1ccc(-c2ccc(=O)n(CC(=O)NCCc3ccccc3)n2)cc1", "activity change, negative = inhibition": "4.3% (inactive)"}, {"smiles": "N#Cc1nc(Nc2ccc(-c3ccccc3)cc2)nc(NC2CCCC2)n1", "activity change, negative = inhibition": "6.24% (inactive)"}, {"smiles": "Cc1ccc(OCCn2c(CCNC(=O)C3CCCC3)nc3ccccc32)cc1", "activity change, negative = inhibition": "6.47% (inactive)"}, {"smiles": "CCCCN(C)C(=O)Cn1nc(-c2ccc(OC)cc2)ccc1=O", "activity change, negative = inhibition": "0.31% (inactive)"}, {"smiles": "NC(=O)C1CCN(c2nc(-c3ccc(N4CCCCC4)nc3)cs2)CC1", "activity change, negative = inhibition": "-14.5% (inactive)"}, {"smiles": "CN(C)c1cccc(NS(=O)(=O)c2ccc(NC(=O)Cc3ccc(Cl)c(Cl)c3)cc2)c1", "activity change, negative = inhibition": "-9.06% (inactive)"}, {"smiles": "O=[N+]([O-])c1ccc(-c2nc(Nc3ccc(F)c(F)c3)c3ccccc3n2)cc1", "activity change, negative = inhibition": "-2.54% (inactive)"}, {"smiles": "Cc1ccc(-c2ccc(=O)n(CCN)n2)cc1", "activity change, negative = inhibition": "0.435% (inactive)"}, {"smiles": "O=C1CCCC2=C1C(c1[nH]ncc1Cl)NC(=NCc1ccccn1)N2", "note": "(stereo not given)", "activity change, negative = inhibition": "-2.52% (inactive)"}, {"smiles": "Cc1cc(C)nc(NC(=S)N2CCN(c3nnc(C(F)(F)F)s3)CC2)c1", "activity change, negative = inhibition": "-0.612% (inactive)"}, {"smiles": "Cc1cc(-c2ccccc2)nc2c(C(=O)Nc3ccc4c(c3)CCC4)cnn12", "activity change, negative = inhibition": "1.99% (inactive)"}, {"smiles": "Cc1cc(N[S+](=O)([O-])c2ccc(NC(=O)Cc3cccc(Cl)c3Cl)cc2)no1", "activity change, negative = inhibition": "-15.2% (inactive)"}, {"smiles": "CCOc1ccc(CCNC(=O)c2ccc(C3(C(F)(F)F)N=N3)cc2)cc1OCC", "activity change, negative = inhibition": "1.3% (inactive)"}, {"smiles": "NC(=O)C1CCN(c2nc(-c3ccc(OCc4ccccc4)cc3)cs2)CC1", "activity change, negative = inhibition": "-4.3% (inactive)"}, {"smiles": "Cc1ccnc(NC(=S)N2CCN(c3ccc(C(F)(F)F)cc3[N+](=O)[O-])CC2)c1", "activity change, negative = inhibition": "-9.39% (inactive)"}, {"smiles": "Cc1ccc(C2N=C(Nc3nc4ccccc4o3)NC3=C2C(=O)CCC3)cc1", "note": "(stereo not given)", "activity change, negative = inhibition": "-2.38% (inactive)"}, {"smiles": "Oc1cccc2cc(NCc3ccccc3F)cnc12", "activity change, negative = inhibition": "-10.2% (inactive)"}, {"smiles": "Brc1cnc2nc(SCc3ccccc3)[nH]c2c1", "activity change, negative = inhibition": "0.0892% (inactive)"}, {"smiles": "COc1cc(Nc2nc(-c3ccncc3)nc3ccccc23)ccc1F", "Potency": "inactive"}, {"smiles": "CCOC(=O)C1CCN(C(=O)C(C)(C)NC(=O)Nc2ccc(Cl)cc2Cl)CC1", "activity change, negative = inhibition": "5.36% (inactive)"}, {"smiles": "FC(F)(F)c1cccc(-c2ccc(CNc3nc(-c4ccccc4C(F)(F)F)nc4ccccc34)cc2)c1", "activity change, negative = inhibition": "5.29% (inactive)"}, {"smiles": "O=S(=O)(c1ccccc1)N1CCN(c2nc(C3CC3)nc3ccccc23)CC1", "activity change, negative = inhibition": "2.33% (inactive)"}, {"smiles": "N#Cc1nc(-c2cccc3ccccc23)oc1NC1CNC1", "activity change, negative = inhibition": "-4.65% (inactive)"}, {"smiles": "CC(C)Oc1cccc(-c2ccnc(N3CCC(C(N)=O)CC3)n2)c1", "activity change, negative = inhibition": "2.08% (inactive)"}, {"smiles": "c1csc(CNc2ccc(N3CCCCC3)cc2)c1", "activity change, negative = inhibition": "0.2% (inactive)"}, {"smiles": "Cc1cccc(-c2ccc3ncnc(NCc4cccs4)c3c2)c1", "activity change, negative = inhibition": "5.97% (inactive)"}]}]}
